Assay results as given in PubChem BioAssay.
Where “and” joins values, the source holds several entries; their conditions need not be identical. Equal values may be shown once. Records with an inconclusive call do not appear. Calls of active or inactive are those of the source.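 Rule for the calls, unless noted: active = mean z-score across replicates of 1.96 or higher in either the MELAS or the Rieske mutant cell line; inactive = the rest.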

Experiments:
[1] = stimulators of nuclear beta-catenin in C2C12, primary screen, imaging, WNT3A-conditioned medium, mouse C2C12, NPC library (AID 1117326; in the data active = nuclear beta-catenin stimulation mostly above about 4.2%, no sharp cut-off; inactive = mostly below about 10%; note: reference of the scale not given here); conditions: stronger effect = higher value
[2] = stimulators of insulin release from INS-1E, primary screen, cell-based, 5 mM glucose, NPC library (AID 1117329;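 active = compound raises insulin release from rat beta cells at 5 mM glucose, no numeric limit stated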; note: reference of the scale not given here); conditions: rat INS-1E insulin secretion, at 10 µM, stronger effect = higher value
[3] = growth inhibition of GSK3B-pretreated HCT116 cells – cell-based, CellTiter-Glo, 0.2 to 20 µM (AID 1117336;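 active = compounds lowering colon cancer cell viability after pretreatment blocking the GSK3B kinase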); conditions: HCT116 viability after GSK3B inhibitor, at 20 µM, stronger effect = higher value
[4] = inhibition of endothelial tube formation, primary screen, imaging, VEGF stimulated, CD31 staining, tube area, NPC library (AID 1117340;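 active = compound that reduces growth-factor-driven endothelial tube area in a mixed cell culture, no cutoff stated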); conditions: VEGF-stimulated ADSC/ECFC co-culture, at 10 µM, stronger effect = higher value
[5] = glucagon-like peptide 1 release enhancers, primary assay, NCI-H716 cell line, NPC library (AID 1117341;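 active = compound raises GLP1 secretion from the human gut endocrine cells, with no numeric limit stated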; note: reference of the scale not given here); conditions: NCI-H716 cells, at 10 µM, stronger effect = higher value
[6] = HCT116 colon cancer cell growth inhibition, primary screen, CellTiter-Glo luminescence, NPC library (AID 1117342;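 active = compounds that lower survival of HCT116 colon cancer cells in the luminescence readout, no numeric limit stated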); conditions: at 20 µM (top of the series)
[7] = CellTiter-Glo luminescent readout of SW480 viability loss, NPC library primary (AID 1117343;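 active = compounds that lower viability of the colon cancer cells in the luminescence readout, with no numeric limit stated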); conditions: CellTiter-Glo luminescence; at 20 µM (top of the series) unless noted
[8] = decreased DLD-1 cellular survival, CellTiter-Glo luminescent readout, NPC compound collection, primary HTS (AID 1117346;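 active = compounds that lower survival of DLD-1 colon cancer cells in the luminescence readout, no cutoff given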); conditions: DLD-1 viability, CellTiter-Glo luminescence; at 20 µM (top of the series)
[9] = growth inhibition of DIPG glioma cells, dose response, cell-based, SU-DIPG-IV, MIPE4.0, CellTiter-Glo, qHTS (AID 1347063; cut-off not given, nearly all actives have AC50 up to about 30 µM;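 note: compound exposure lasted 48 hours before the viability readout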); conditions: SU-DIPG-IV viability, CellTiter-Glo ATP luminescence
[10] = viability loss in pontine glioma line – cell-based, SU-DIPG-XXV, MIPE5.0, CellTiter-Glo, qHTS, dose response (AID 1347065; cut-off not given, nearly all actives have AC50 up to about 26 µM;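 note: cells exposed to compound for 48 hours before ATP readout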); conditions: CellTiter-Glo ATP luminescence
[11] = SU-DIPG-VI glioma cell viability, MIPE4.0 library, CellTiter-Glo luminescence, qHTS (AID 1347066; cut-off not given, nearly all actives have AC50 up to about 30 µM;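 note: cells exposed to compound for 48 hours before readout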); conditions: CellTiter-Glo ATP luminescence
[12] = SU-DIPG-XXV glioma cell viability, MIPE5.0 library, qHTS (AID 1347068; cut-off not given, nearly all actives have IC50 up to about 30 µM)
[13] = sensitizers of A549 cells to miR-34 induction, primary screen, imaging, A549 dox-inducible miR-34, nuclei and caspase counts (AID 1347080;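 active = compounds whose cell count with miR-34 switched on is under 0.7 times the count with it off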); conditions: A549 miR-34 inducible, Hoechst nuclei count, 48 h
[14] = survival rescue of mitochondrial mutant cells in low glucose, primary screen, MELAS cybrids, Rieske KO mouse fibroblasts, CellTiter-Glo (AID 1508586);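 note: z relative to plate mean and SD of compound and empty wells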
[15] = viability rescue of complex I mutant cybrids, primary screen, cell-based, galactose medium, ATP luminescence (AID 1645843;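 active = z-score of at least 1.8 in each of two replicates, scored against plate mean and spread of sample wells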;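 note: positive z means more ATP and so rescue of galactose-driven cybrid death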); conditions: complex I mutant cybrid cells, 72 h, stronger effect = higher value
[16] = growth inhibition of DIPG glioma cells, dose response, cell-based, JHH-DIPG-1, MIPE4.0, CellTiter-Glo, qHTS (AID 1347062; cut-off not given, nearly all actives have AC50 up to about 27 µM;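 for AC50: cells exposed to compound for two days before readout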); conditions: JHH-DIPG-1 viability, CellTiter-Glo ATP luminescence
[17] = liver-stage malaria parasite growth inhibition, primary screen, cell-based, HepG2, luciferase luminescence, HepG2 viability (AID 624349; in the data active = parasite load remaining mostly below about 12%, no sharp cut-off; inactive = mostly above about 10%;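 note: 100% = mean of DMSO negative control wells on the same plate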); conditions: P. berghei liver stage in HepG2, luciferase luminescence, concentration not given here; parasite load remaining: stronger effect = lower value; viability: measured here: HepG2 viability without parasites
[18] = JHH-DIPG-1 glioma cell viability, MIPE5.0 library, CellTiter-Glo luminescence, qHTS (AID 1347067; cut-off not given, nearly all actives have AC50 up to about 26 µM;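 note: cells exposed to compound for 48 hours before readout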); conditions: JHH-DIPG-1 glioma viability, CellTiter-Glo ATP luminescence
[19] = stronger effect = lower value, cell number ratio, induced over uninduced
[20] = measured here: relative caspase fold change +Dox/-Dox
[21] = measured here: total cells with miR-34 induction, stronger effect = lower value
[22] = measured here: total cells without miR-34 induction
[23] = MELAS cybrid survival, CellTiter-Glo 48 h, stronger effect = higher value
[24] = Rieske KO mouse fibroblast survival, CellTiter-Glo 72 h

CC(C)(C)C(=O)OCOP(=O)(COCCn1cnc2c(N)ncnc21)OCOC(=O)C(C)(C)C
nuclear beta-catenin stimulation ([1]; at 10 µM): 79.6% (active) | nuclear beta-catenin stimulation ([1]; stimulation, at 2 µM): 72.7% | insulin secretion stimulation [2]: 3.5% (inactive) | viability decrease [3]: 95.4% (active) | tube area decrease [4]: 100% (active) | GLP1 secretion stimulation [5]: 2.8% (inactive) | inhibition of viability [6]: 73.3% (active) | viability decrease (inhibition) [7]: 95.4% (active) | viability decrease (inhibition) [8]: 78.5% (active) | AC50 [9]: 7.43 µM (active) | AC50 [10]: 20.9 µM (active) | AC50 [11]: 16.6 µM (active) | outcome [12]: inactive | fold change [13, 19]: 0.906 (inactive) and 0.857 (inactive) | fold change [13, 20]: 0.703 and 1.46 | cell count [13, 21]: 5980 and 5100 | cell count [13, 22]: 6600 and 5960 | z-score [14, 23]: -0.539 (inactive) and -0.165 (inactive) | z-score [14, 24]: 0.795 and 0.351 | z-score [15]: -0.625 (inactive)

COc1cc(C(C)=O)ccc1OCCCN1CCC(c2noc3cc(F)ccc23)CC1
nuclear beta-catenin stimulation ([1]; at 10 µM): 1.5% (inactive) | nuclear beta-catenin stimulation ([1]; stimulation, at 2 µM): 0.5% | insulin secretion stimulation [2]: 3.8% (inactive) | viability decrease [3]: 66.1% (active) | tube area decrease [4]: 16.7% (inactive) | GLP1 secretion stimulation [5]: 6.5% (inactive) | inhibition of viability [6]: 80.7% (active) | viability decrease (inhibition) [7]: 100% (active) | viability decrease (inhibition) [8]: 33.5% (inactive) | outcome [9]: inactive | fold change [13, 19]: 0.893 (inactive) and 0.919 (inactive) | fold change [13, 20]: 0.354 and 0.917 | cell count [13, 21]: 6850 and 7430 | cell count [13, 22]: 7670 and 8090 | z-score [14, 23]: -0.601 (inactive) and -0.433 (inactive) | z-score [14, 24]: 0.999 and 0.549 | z-score [15]: -1.19 (inactive)

CCCCC(CC)COC(=O)C(C#N)=C(c1ccccc1)c1ccccc1 (centres undefined)
nuclear beta-catenin stimulation ([1]; at 10 µM): -0.2% (inactive) | nuclear beta-catenin stimulation ([1]; stimulation, at 2 µM): 0.7% | insulin secretion stimulation [2]: -1.3% (inactive) | viability decrease [3]: 51.7% (active) | tube area decrease [4]: 19.7% (active) | GLP1 secretion stimulation [5]: -1.3% (inactive) | inhibition of viability [6]: 43.8% (inactive) | viability decrease (inhibition) [7]: 28.2% (inactive) | viability decrease (inhibition) [8]: 56.9% (active) | outcome [16]: inactive | outcome [9]: inactive | outcome [11]: inactive | outcome [12]: inactive

O=C(OC1C[C@H]2CC[C@@H](C1)[N+]21CCCC1)C(O)(c1ccccc1)c1ccccc1 (some centres undefined)
nuclear beta-catenin stimulation ([1]; at 10 µM): -1.3% (inactive) | nuclear beta-catenin stimulation ([1]; stimulation, at 2 µM): -2% | insulin secretion stimulation [2]: 1.3% (inactive) | viability decrease [3]: -50.2% (inactive) | tube area decrease [4]: 10.7% (inactive) | GLP1 secretion stimulation [5]: -3.1% (inactive) | inhibition of viability [6]: 7.13% (inactive) | viability decrease (inhibition) [7]: -11.6% (inactive) | viability decrease (inhibition) [8]: -9.1% (inactive) | outcome [16]: inactive | outcome [9]: inactive | outcome [11]: inactive | fold change [13, 19]: 1.02 (inactive) | fold change [13, 20]: 0.872 | cell count [13, 21]: 10400 | cell count [13, 22]: 10200 | z-score [14, 23]: -0.39 (inactive) | z-score [14, 24]: 0.689

O=C(Nc1cccc2c(=O)cc(-c3nn[nH]n3)oc12)c1ccc(OCCCCc2ccccc2)cc1
parasite load remaining [17]: 45% (inactive) | viability [17]: 94.5% | nuclear beta-catenin stimulation ([1]; at 10 µM): 0.3% (inactive) | nuclear beta-catenin stimulation ([1]; stimulation, at 2 µM): -0.2% | insulin secretion stimulation [2]: 2.85% (inactive) | viability decrease [3]: 108% (active) | tube area decrease [4]: -18.5% (inactive) | GLP1 secretion stimulation [5]: 21.5% (active) | inhibition of viability [6]: 112% (active) | viability decrease (inhibition) [7]: 125% (active) | viability decrease (inhibition) [8]: 88.8% (active) | outcome [11]: inactive | fold change [13, 19]: 0.93 (inactive) and 0.898 (inactive) | fold change [13, 20]: 0.309 and 1.37 | cell count [13, 21]: 5160 and 10700 | cell count [13, 22]: 5550 and 12000 | z-score [14, 23]: 0.447 (inactive) and -0.129 (inactive) | z-score [14, 24]: 0.183 and 0.319 | z-score [15]: 1.36 (inactive)

O=C(O)c1cccc(-c2noc(-c3ccccc3F)n2)c1
nuclear beta-catenin stimulation ([1]; at 10 µM): 2.5% (inactive) | nuclear beta-catenin stimulation ([1]; stimulation, at 2 µM): 4.8% | insulin secretion stimulation [2]: 0% (inactive) | viability decrease [3]: 8.8% (inactive) | tube area decrease [4]: -5.7% (inactive) | GLP1 secretion stimulation [5]: 2.2% (inactive) | inhibition of viability [6]: 15.5% (inactive) | viability decrease (inhibition) [7]: 2.3% (inactive) | viability decrease (inhibition) [8]: -11% (inactive) | outcome [9]: inactive | outcome [11]: inactive | outcome [12]: inactive | fold change [13, 19]: 0.927 (inactive) | fold change [13, 20]: 0.71 | cell count [13, 21]: 10200 | cell count [13, 22]: 11000 | z-score [14, 23]: -0.357 (inactive) | z-score [14, 24]: 0.633

Cc1ccc(-c2ncc(Cl)cc2-c2ccc(S(C)(=O)=O)cc2)cn1
parasite load remaining [17]: 30% (inactive) | viability [17]: 120% | nuclear beta-catenin stimulation ([1]; at 10 µM): 10.8% (inactive) | nuclear beta-catenin stimulation ([1]; stimulation, at 2 µM): 8.4% | insulin secretion stimulation [2]: 2.3% (inactive) | viability decrease [3]: 27.3% (inactive) | tube area decrease [4]: -22.7% (inactive) | GLP1 secretion stimulation [5]: 0.5% (inactive) | inhibition of viability [6]: -14.5% (active) | viability decrease (inhibition) [7]: 5.7% (inactive) | viability decrease (inhibition) [8]: 12.4% (inactive) | outcome [18]: inactive | outcome [12]: inactive | fold change [13, 19]: 0.833 (inactive) | fold change [13, 20]: 0.95 | cell count [13, 21]: 8800 | cell count [13, 22]: 10600 | z-score [14, 23]: -0.283 (inactive) and 0.00989 (inactive) | z-score [14, 24]: 0.187 and -0.33 | z-score [15]: 1.08 (inactive)

Cc1c(C(=O)NN2CCCCC2)nn(-c2ccc(Cl)cc2Cl)c1-c1ccc(Cl)cc1
nuclear beta-catenin stimulation ([1]; at 10 µM): -0.4% (inactive) | nuclear beta-catenin stimulation ([1]; stimulation, at 2 µM): -0.1% | insulin secretion stimulation [2]: 3% (inactive) | viability decrease [3]: 109% (active) | tube area decrease [4]: 110% (active) | GLP1 secretion stimulation [5]: 1.2% (inactive) | inhibition of viability [6]: 108% (active) | viability decrease (inhibition) [7]: 130% (active) | viability decrease (inhibition) [8]: 101% (active) | AC50 [16]: 16.6 µM (active) | AC50 [9]: 16.6 µM (active) | AC50 [18]: 18.6 µM (active) | outcome [12]: inactive | fold change [13, 19]: 0.783 (inactive) and 0.989 (inactive) | fold change [13, 20]: 0.923 and 2.07 | cell count [13, 21]: 4800 and 7920 | cell count [13, 22]: 6120 and 8010 | z-score [14, 23]: -1.37 (inactive) and -3.1 (inactive) | z-score [14, 24]: 0.317 and -0.818 | z-score [15]: -2.65 (inactive)

O=C(O)[C@H](O)c1ccccc1
nuclear beta-catenin stimulation ([1]; at 10 µM): 3.7% (inactive) | nuclear beta-catenin stimulation ([1]; stimulation, at 2 µM): 3.1% | insulin secretion stimulation [2]: -0.6% (inactive) | viability decrease [3]: -6.9% (inactive) | tube area decrease [4]: -9.1% (inactive) | GLP1 secretion stimulation [5]: 1.8% (inactive) | inhibition of viability [6]: -5.47% (inactive) | viability decrease (inhibition) [7]: -30.4% (inactive) | viability decrease (inhibition) [8]: -21.9% (inactive) | fold change [13, 19]: 0.975 (inactive) | fold change [13, 20]: 0.478 | cell count [13, 21]: 5430 | cell count [13, 22]: 5570

O=c1[nH]c(=O)n([C@H]2C[C@H](O)[C@@H](CO)O2)cc1C(F)(F)F
nuclear beta-catenin stimulation ([1]; at 10 µM): 44.5% (active) | nuclear beta-catenin stimulation ([1]; stimulation, at 2 µM): 39% | insulin secretion stimulation [2]: 1.1% (inactive) | viability decrease [3]: 84.6% (active) | tube area decrease [4]: 99.5% (active) | GLP1 secretion stimulation [5]: -3.2% (inactive) | inhibition of viability [6]: 84% (active) | viability decrease (inhibition) [7]: 98.1% (active) | viability decrease (inhibition) [8]: 41.5% (active) | outcome [16]: inactive | outcome [10]: inactive | outcome [11]: inactive | outcome [18]: inactive | outcome [12]: inactive | z-score [14, 23]: 0.972 (inactive) | z-score [14, 24]: 1.84
